The source made the active and inactive calls.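 The calls were made as follows: active = activity change under -35% in any replicate well, with more than 20 beads read in that well; inactive = the rest.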
The molecules below were run against Caspase recruitment domain-containing protein 9 (Homo sapiens) + E3 ubiquitin-protein ligase TRIM62 (Homo sapiens) (UniProt Q9H257+Q9BVG3) (assay: CARD9/TRIM62 protein interaction inhibitors – cell lysate, HEK293FT lysates, Luminex bead ELISA, primary screen (AID 1259341;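 also: PE anti-Flag signal of Flag-CARD9 captured by myc-TRIM62 beads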)). Conditions: PE fluorescence, stronger effect = lower value, concentration not given here.
Chain of Caspase recruitment domain-containing protein 9 (Homo sapiens) + E3 ubiquitin-protein ligase TRIM62 (Homo sapiens) (Q9BVG3 whole entry, looked up, the tested form may be a part): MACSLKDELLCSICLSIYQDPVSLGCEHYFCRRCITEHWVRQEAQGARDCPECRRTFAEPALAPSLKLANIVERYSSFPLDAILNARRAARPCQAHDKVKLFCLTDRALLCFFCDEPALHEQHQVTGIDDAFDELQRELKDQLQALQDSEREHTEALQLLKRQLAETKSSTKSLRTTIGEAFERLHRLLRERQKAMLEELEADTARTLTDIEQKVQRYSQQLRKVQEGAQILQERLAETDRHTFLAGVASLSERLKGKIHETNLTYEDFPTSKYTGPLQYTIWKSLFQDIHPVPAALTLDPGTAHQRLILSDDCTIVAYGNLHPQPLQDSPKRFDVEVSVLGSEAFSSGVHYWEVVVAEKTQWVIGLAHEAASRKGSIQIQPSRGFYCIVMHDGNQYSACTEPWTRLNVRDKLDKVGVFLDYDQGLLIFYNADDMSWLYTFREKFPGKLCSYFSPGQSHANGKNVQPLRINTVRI
Chain of Caspase recruitment domain-containing protein 9 (Homo sapiens) + E3 ubiquitin-protein ligase TRIM62 (Homo sapiens) (Q9H257 whole entry, looked up, the tested form may be a part): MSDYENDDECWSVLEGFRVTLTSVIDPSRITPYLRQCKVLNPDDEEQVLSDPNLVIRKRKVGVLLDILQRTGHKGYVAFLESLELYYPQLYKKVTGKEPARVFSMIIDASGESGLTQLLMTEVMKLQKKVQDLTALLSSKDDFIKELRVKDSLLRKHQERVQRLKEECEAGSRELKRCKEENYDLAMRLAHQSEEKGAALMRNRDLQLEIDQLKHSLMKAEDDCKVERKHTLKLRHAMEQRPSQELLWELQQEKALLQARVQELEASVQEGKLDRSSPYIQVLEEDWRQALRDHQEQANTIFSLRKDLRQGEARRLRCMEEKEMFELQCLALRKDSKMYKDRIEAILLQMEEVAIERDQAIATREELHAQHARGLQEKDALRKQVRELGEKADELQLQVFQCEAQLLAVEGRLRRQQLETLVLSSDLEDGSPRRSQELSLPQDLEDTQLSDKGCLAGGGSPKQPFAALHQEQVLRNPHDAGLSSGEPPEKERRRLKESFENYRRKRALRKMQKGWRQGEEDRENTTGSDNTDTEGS
In the case of `N#CNc1nc(O)cc(=O)[nH]1`, the activity change, negative = inhibition is reported as -9.24% (inactive).
In the case of `C[C@H](CO)N1C[C@H](C)[C@@H](CN(C)C(=O)C2CCCCC2)OCCCC[C@H](C)Oc2ccc(NS(=O)(=O)c3ccc(F)cc3)cc2C1=O`, the activity change, negative = inhibition is reported as 9.27% (inactive).
`C=CCNc1ncnc2c1CCN(C(=O)c1ccc(CSC)o1)CC2` was tested, and the activity change, negative = inhibition was 2.9% (inactive).
`O=C1C=C(c2ccccc2)Nc2ccccc2N1` was tested, and the activity change, negative = inhibition was 2.64% (inactive).
For `O=C(NCc1ccco1)C1CCCN(S(=O)(=O)c2cccc3nonc23)C1` (stereo unspecified), the activity change, negative = inhibition was 0.63% (inactive).
In the case of `O=C1NC(c2ccc(Br)cc2)Nc2sc3c(c21)CCC3` (stereo unspecified), the activity change, negative = inhibition is reported as -3.86% (inactive).
In the case of `N#Cc1c(-c2ccco2)cc(-c2cccnc2)nc1N`, the activity change, negative = inhibition is reported as 0.372% (inactive).
`O=C(Nc1cccc2nsnc12)c1ccc(-c2cccc(Cl)c2)o1` was tested, and the activity change, negative = inhibition was 11.7% (inactive).
For `Cc1ccc(-c2nnc(-c3nc(Nc4nc5ccccc5s4)c4ccccc4n3)o2)cc1`, the activity change, negative = inhibition was -10.3% (inactive).
With `O=C(COC(=O)CCC(=O)c1cccs1)NCc1ccco1` the activity change, negative = inhibition was 0.961% (inactive).
For `O=C(O)C1Oc2cc3ccccc3cc2O1`, the activity change, negative = inhibition was -13.6% (inactive).
With `O=C(Nc1nc(-c2ccco2)c(-c2ccco2)s1)c1ccc(F)cc1F` the activity change, negative = inhibition was 6.3% (inactive).
In the case of `O=C(Nc1nccs1)c1cc(-c2ccco2)nc2ccccc12`, the activity change, negative = inhibition is reported as -0.894% (inactive).
With `O=C(Nc1ccc2c(c1)nc1n2CCN(C2CCCCC2)C1)c1ccco1` the activity change, negative = inhibition was -2.69% (inactive).
With `Cc1sc2ncnc(SCc3ccco3)c2c1C` the activity change, negative = inhibition was -1.85% (inactive).
In the case of `CCn1ccnc1C1CCN(C(=O)CCn2c(C)nc3ccccc32)CC1`, the activity change, negative = inhibition is reported as -6.29% (inactive).
With `Cc1cc(C(=O)Nc2nc3c(s2)CCc2ccccc2-3)no1` the activity change, negative = inhibition was 3.92% (inactive).
With `CN(C)c1ccc(CN2C[C@H]3CC[C@@H]2CN(C(=O)c2ccncc2)C3)cn1` the activity change, negative = inhibition was 1.51% (inactive).
With `Cc1ccc(Nc2nc(C(=O)Nc3ccc(Cl)cc3)nc3ccccc23)cc1` the activity change, negative = inhibition was -19.6% (inactive).
`Cc1ccccc1C(=O)Nc1cnc(N2CCC(C(N)=O)(N3CCCCC3)CC2)c(C(=O)O)c1` was tested, and the activity change, negative = inhibition was -48.4% (active).
With `CCOC(=O)/C=C/S(=O)(=O)c1ccc(NC(C)=O)cc1` the activity change, negative = inhibition was -8.13% (inactive).
`CC1CCN(c2nc(-c3ccco3)c3c(c2C#N)CC(C)(C)OC3)CC1` was tested, and the activity change, negative = inhibition was 5.51% (inactive).
`CC(CCc1ccco1)N(C)S(=O)(=O)c1ccc2[nH]c(=O)ccc2c1` (stereo unspecified) was tested, and the activity change, negative = inhibition was 3.38% (inactive).
For `O=C(CC1Nc2ccccc2OC1=O)Nc1ccc(Cl)cc1` (stereo unspecified), the activity change, negative = inhibition was 13.8% (inactive).
In the case of `O=C(Nc1ccc2oc(-c3cccnc3)nc2c1)c1ccc2c(c1)OCCO2`, the activity change, negative = inhibition is reported as 4.18% (inactive).
For `CCCC(=O)NCc1ccc2c(c1)cc(C)n2C`, the activity change, negative = inhibition was 7.86% (inactive).
For `O=C(NCc1ccco1)c1c2c(nc3ccccc13)CCC2`, the activity change, negative = inhibition was -3.42% (inactive).
`CCCN1CCCn2nc(CNC(=O)[C@@H](N)Cc3ccc(O)cc3)cc2C1` was tested, and the activity change, negative = inhibition was -26.6% (inactive).
For `COCCC(=O)N1CCCC2(CCN(CCN3CCCC3)C2=O)C1` (stereo unspecified), the activity change, negative = inhibition was -7.49% (inactive).
For `O=C(COC(=O)c1ccc(F)cc1F)Nc1ncccn1`, the activity change, negative = inhibition was -18.2% (inactive).
`O=C(O)COc1ccc(-n2cccc2)cc1` was tested, and the activity change, negative = inhibition was -1.45% (inactive).
`CC(C(=O)N1CCCC1)N1CCN(c2ccccc2O)CC1` (stereo unspecified) was tested, and the activity change, negative = inhibition was 5.92% (inactive).
In the case of `O=C(NC(Sc1ncccn1)C(=O)c1ccccc1)c1ccccc1` (stereo unspecified), the activity change, negative = inhibition is reported as 2.47% (inactive).
With `O=C(CN1CCOC1=O)N1CCC2(CCC(=O)N(CCCn3ccnc3)C2)CC1` the activity change, negative = inhibition was -6.82% (inactive).
`COc1ccc(-c2ccc(CCC(=O)O)o2)cc1` was tested, and the activity change, negative = inhibition was -0.268% (inactive).
`N#Cc1sc2nc(-c3ccccc3)cc(-c3ccco3)c2c1N` was tested, and the activity change, negative = inhibition was 2.21% (inactive).

Reference: PubChem BioAssay AID1259341 (Broad Institute, 2017)
